Bioassay records (PubChem BioAssay)
This is a sample that favours compounds with a hit; in the whole collection about 19% have one here.
Cycloheximide cs = Cycloheximide Counterscreen for Small Molecule Inhibitors of Shiga Toxin | max response, % | 300,000 tested, 12% active | cell reporter, cycloheximide protein synthesis inhibition counterscreen; in the data active = max response mostly above about 13%, no sharp cut-off; inactive = mostly below about 14%; note: read at 38.3 µM for the half of the compounds with a filed dose; 0% is about no effect
Shiga toxin inh = A qHTS for Small Molecule Inhibitors of Shiga Toxin; 290,000 tested, 9.2% active; Vero cells, Shiga toxin protein synthesis inhibition reporter; inhibition, % at 38.7 µM; in the data active = inhibition mostly above about 28%, no sharp cut-off; inactive = mostly below about 43%; note: 0% is about no effect
AMA1 RON2 block = qHTS for Inhibitors of AMA1-RON; Towards Development of Antimalarial Drug Lead: Primary Screen | AlphaScreen AMA1-biotinylated RON2 peptide binding | Potency, µM (highest dose often 58.2 µM), for inactives: at the top dose activity change, negative = inhibition, actives largely listed as inhibitors | 360,000 tested, 0.2% active;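 note: potency is the fitted concentration of half-maximal effect; 0% = vehicle wells and -100% = peptide control; nearly all actives have a fitted effect of over 45% in size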
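AMA1 (3D7) with his tag at 25 nM final met compounds first, then biotinylated RON2 peptide at 25 nM; detection used donor plus acceptor beads, 10 µg/mL apiece, read by AlphaScreen after 30 min at room temperature.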
Pf growth 96h = Primary qHTS for delayed death inhibitors of the malarial parasite plastid, 96 hour incubation; P. falciparum luciferase reporter growth, 96 h; Potency, µM (top dose mostly 28.7 µM), for the others: top-dose activity change, negative = inhibition, most hits filed as inhibitors; 320,000 tested, 6.9% active; note: potency is the fitted concentration of half-maximal effect; % is set by controls: 0 for no effect and ±100 for the full control effect
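Two-generation exposure (96 h) targets delayed-death phenotype. Reporter parasites carrying integrated firefly luciferase, in red cells at 2% hematocrit and 0.05% parasitemia final, kept at 37 C, 5% CO2; luminescence loss indicates inhibition.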
SARS PLP yeast = qHTS of Yeast-based Assay for SARS-CoV PLP. Potency, µM (titrated, usually from 32.9 µM), for inactives: at the top dose activity, positive = growth rescue, hits mostly activators. 330,000 tested, 0.19% active. S. cerevisiae expressing SARS-CoV PLpro, growth rescue. AID 485353, 2010; calls by dose curve; note: potency is the fitted concentration of half-maximal effect; 0% is about no effect; nearly all actives have a fitted effect of over 55% in size
Pf growth 48h = Primary qHTS for delayed death inhibitors of the malarial parasite plastid, 48 hour incubation; P. falciparum luciferase growth in erythrocytes, 48 h; 310,000 tested, 5.9% active; Potency, µM (doses to about 28.7 µM), inactives show top-dose activity change, negative = inhibition, hits mostly inhibitors; note: potency is the fitted concentration of half-maximal effect; % is set by controls: 0 for no effect and ±100 for the full control effect
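Firefly luciferase activity from engineered P. falciparum reports growth; inhibitors lower the luminescent signal. Cultures contained 2% hematocrit erythrocytes at 0.1% final parasitemia.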
An asterisk follows results filed as active; u = inconclusive; x = no result given; [ ] = dose if it differs, or a comment. Unless noted, calls come from the whole dose curve; as a rule, active = well fitted curve in the direction sought with a large enough effect; inconclusive = small, poorly fitted or top-dose-only effect, or another doubt; inactive = no such curve, though single readings can be large; an effect the other way counts as inactive or inconclusive.

SMILES	Cycloheximide cs	Shiga toxin inh	AMA1 RON2 block	Pf growth 96h	SARS PLP yeast	Pf growth 48h
Cn1cc([N+](=O)[O-])c(C(=O)Nc2ccc(C3CCCCC3)cc2)n1	46.2*	86.0*	-5.4%	13.5%	-5.2%	32.5%
CCOC(=O)N1CCN(c2ccncc2S(=O)(=O)N2CCCCC2)CC1	-2.7	-8.4	28.2%	-19.2%	-14.5%	-29.6%
COc1cccc(N2C(=O)CC(N3CCC(C(N)=O)(N4CCCCC4)CC3)C2=O)c1 (stereo unspecified)	8.7	-3.5	4.5%	u	-37.3%	17.3%
COc1ccc(NC(=O)CC(c2ccco2)C(C)C)cc1 (stereo unspecified)	20.6*	5.6	-2.8%	-13.4%	-2.0%	u
COc1cccc(C(=O)Nc2ccc(NC(=O)C3C4C=CC(C4)C3C(=O)O)cc2)c1 (stereo unspecified)	40.8*	141.7*	-7.2%	55.6%	-3.7%	-8.3%
Cc1ccccc1NC(=O)CCSc1nnnn1-c1ccccc1	8.2	-2.4	0.0%	2.0%	-11.4%	u
NS(=O)(=O)c1ccc(CCNC(=O)c2cc(=O)[nH]c3ccccc23)cc1	6.3	10.6	-17.7%	26.7%	1.6%	1.9%
N#CC1=C(N)OC2=C(CN(Cc3ccccc3)C/C2=C\c2cccnc2)C1c1cccnc1 (stereo unspecified)	7.1	1.1	1.6%	22.2%	0.4%	u
CCn1nc([N+](=O)[O-])c2c(-c3nc4ccccc4o3)c(N)n(CCCOC)c2c1=O	6.0	2.7	-9.5%	-0.7%	3.8%	-12.8%
O=C(/C=C/c1cnc2ccccc2n1)NC12CC3CC(CC(C3)C1)C2	54.0*	136.5*	u	u	-24.2%	-40.4%
C=CC(=O)NC(C)(C)CCN1CCOCC1	-1.7	22.6	4.0%	27.8%	1.5%	0.928µM*
CC(=O)Nc1cccc(-c2nc3ccc(NC(C)=O)cc3s2)c1	39.9*	77.9*	-5.9%	3.8%	-0.4%	60.3%
CCc1nc2sc3c(c2c(=O)n1NC(=O)CCl)CCCC3	-5.3	-13.0	8.2%	x	10µM*	10.7%
CCCCn1cnc(C(=O)OCC)c1N	9.1	13.8	-9.4%	11.6%	10.8%	29.3%
CC1(C)Cc2cccc(Oc3ccc(S(=O)(=O)N4CCCCC4)cn3)c2O1	0.6	-9.1	0.0%	u	-0.7%	13.1µM*
N#Cc1ccccc1CSc1ccccn1	-4.2	23.4	7.8%	14.2%	-2.0%	-17.2%
CCOc1ccc(Cl)cc1S(=O)(=O)N1CCC(C(=O)NCc2ccncc2)CC1	-6.3	2.8	-2.0%	53.5%	6.5%	-7.1%
Cc1ccc(NC(=O)Cn2nnc(-c3ccc4c(c3)OCO4)n2)cc1F	-4.4	-2.9	6.4%	0.6%	6.1%	11.2%
Cc1cccn2cc(CNS(=O)(=O)c3ccc4ccccc4c3)nc12	-5.6	-4.7	-4.5%	37.8%	1.8%	-0.7%
Cc1c(C(=O)NCc2ccc3c(c2)OCO3)sc(=O)n1Cc1ccc(-c2ccccc2)cc1	x	x	-26.9%	x	x	x
COc1ccc(S(=O)(=O)N2c3ccccc3OCC2C(C)(C)C)cc1 (stereo unspecified)	7.0	16.7	-17.2%	14.7µM*	-13.2%	11.7µM*
CN(NC(=O)c1ccccc1F)c1ncccc1[N+](=O)[O-]	1.0	4.1	21.8%	2.6%	-0.4%	18.4%
Cc1oc2ccccc2c1-c1cn2c(n1)SCC2	10.6*	24.3	33.7%	u	-4.0%	4.3%
O=C1NC2(CCCCC2)N=C1c1ccc(Br)cc1	15.0*	-3.9	15.1%	x	-6.7%	8.2%
CCc1ccc(-c2nn(Cc3ccccc3)cc2C=O)cc1	50.0*	90.3*	-4.0%	281.9%	-0.3%	156.5%
SMILES	Cycloheximide cs	Shiga toxin inh	AMA1 RON2 block	Pf growth 96h	SARS PLP yeast	Pf growth 48h
O=C(CSc1nnc(-c2ccccc2)n1-c1ccccc1)c1cccs1	17.9	27.6	-2.4%	36.9%	2.0%	-13.2%
CCOC(=O)c1ccc(CNCc2ccccc2)cc1	29.5*	50.1*	2.1%	-0.2%	-6.0%	48.9%
COc1cccc(Cn2ncc3c4sc(Br)cc4n(C)c3c2=O)c1	x	x	x	14.0%	1.3%	u
CCOc1ccccc1N1CCN(CC(=O)N(C)CC(=O)Nc2ccccc2CC)CC1	x	x	-6.6%	x	x	x
O=C(COc1cccc(NC(=O)c2ccco2)c1)c1ccc(F)cc1	14.6*	24.9*	4.1%	x	-20.5%	-21.2%
CN(C)S(=O)(=O)c1ccc(C(=O)NCCOc2ccccc2)cc1	40.1*	82.8*	2.0%	x	1.5%	143.3%
COc1ccccc1NC(=O)CSc1ncn[nH]1	19.7	-5.2	1.2%	0.3%	4.8%	-4.5%
CCn1cc(C(=O)Nc2ccc(NC(=O)c3ccco3)cc2)c(=O)c2ccc(C)nc21	-3.5	13.5	6.7%	6.57µM*	1.9%	22.2%
C/C(=N/NC(N)=S)c1ccc(Br)s1	-2.7	14.6	81.7%	-3.0%	-0.8%	14.7µM*
Cc1ccc(OCCN2C(=O)c3ccccc3C2=O)c(C)c1	6.4	-3.8	11.2%	4.6%	-5.1%	5.7%
CCCN1CCC(=O)N([C@H](CN=[N+]=[N-])CC(C)C)CC1	-0.5	-6.0	14.3%	4.65µM*	-5.2%	u
COc1ccc(N/N=C(\C#N)C(=N)SCc2ccccc2)cc1	8.2	-17.3	60.5%	-13.5%	-22.4%	u
CSc1cccc(NC(=S)N2CCCN(Cc3cccc(Cl)c3)C2)c1	-8.3	-6.4	16.0%	40.1%	0.4%	10.4µM*
CC(C)CSc1nnc2c3ccccc3n(C)c2n1	33.9*	x	6.4%	6.57µM*	-6.2%	122.3%
Cc1ccc(C(=O)NC(=S)Nc2c(C)ccc3nsnc23)cc1	24.8	11.0	-5.8%	18.1%	12.6µM*	-15.7%
